# Results as given in the supplement of paper PMC7411054.
# Assays:
# Details in all cases: treatment time: 24 h
# [1] = system: A549-GM130-SQSTM1; assay: lowest phenotypically active concentration; higher = less potent
# How it was run: (§1)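 Phenotypic activity depended on meeting both a deviation and a reproducibility criterion. The fifteen gene-edited A549, HepG2 and WPMY1 reporter lines were treated at 0.3, 1, 3 or 9 µM for 24 h, four wells each, then imaged live with features normalised to solvent control wells. Deviation required ≥3 of 4 wells past the 95th percentile of control Euclidean distances, and reproducibility a median replicate Pearson correlation above the 95th percentile of non-replicates.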
# [2] = system: A549-ACTB-RAB5A; assay: phenotypically active (imaging signature differs from DMSO and reproducible) at any of 0.3-9 uM (binary (1 = active, 0 = inactive)); higher = active
# How it was run: as §1
# [3] = system: A549-CANX-COX4; assay: as above
# How it was run: as §1
# [4] = system: A549-GM130-SQSTM1; assay: as above
# How it was run: as §1
# [5] = system: A549-TP53BP1-CLTA; assay: as above
# How it was run: as §1
# [6] = system: A549-TUBA1B-RELA; assay: as above
# How it was run: as §1
# [7] = system: HepG2-ACTB-RAB5A; assay: as above
# How it was run: as §1
# [8] = system: HepG2-CANX-COX4; assay: as above
# How it was run: as §1
# [9] = system: HepG2-GM130-SQSTM1; assay: as above
# How it was run: as §1
# [10] = system: HepG2-TP53BP1-CLTA; assay: as above
# How it was run: as §1
# [11] = system: HepG2-TUBA1B-RELA; assay: as above
# How it was run: as §1
# [12] = system: WPMY1-ACTB-RAB5A; assay: as above
# How it was run: as §1
# [13] = system: WPMY1-CANX-COX4; assay: as above
# How it was run: as §1
# [14] = system: WPMY1-GM130-SQSTM1; assay: as above
# How it was run: as §1
# [15] = system: WPMY1-TP53BP1-CLTA; assay: as above
# How it was run: as §1
# [16] = system: WPMY1-TUBA1B-RELA; assay: as above
# How it was run: as §1
# [17] = system: A549-ACTB-RAB5A; assay: lowest phenotypically active concentration; higher = less potent
# How it was run: as §1
# [18] = system: WPMY1-GM130-SQSTM1; assay: as above
# How it was run: as §1
# [19] = system: A549-TUBA1B-RELA; assay: as above
# How it was run: as §1
# [20] = system: HepG2-ACTB-RAB5A; assay: as above
# How it was run: as §1
smiles,measurement,setting,value
O=C(COc1cccc2c(=O)[nH]ccc12)c1ccccc1,lowest phenotypically active concentration,[1],9 µM
same,phenotypically active,[2],0 (inactive)
same,phenotypically active,[3],0 (inactive)
same,phenotypically active,[4],1 (active)
same,phenotypically active,[5],0 (inactive)
same,phenotypically active,[6],0 (inactive)
same,phenotypically active,[7],0 (inactive)
same,phenotypically active,[8],0 (inactive)
same,phenotypically active,[9],0 (inactive)
same,phenotypically active,[10],0 (inactive)
same,phenotypically active,[11],0 (inactive)
same,phenotypically active,[12],0 (inactive)
same,phenotypically active,[13],0 (inactive)
same,phenotypically active,[14],0 (inactive)
same,phenotypically active,[15],0 (inactive)
same,phenotypically active,[16],0 (inactive)
COc1cc2nc3occc3c(OC)c2cc1OC [Kokusaginine],lowest phenotypically active concentration,[1],3 µM
same,phenotypically active,[2],0 (inactive)
same,phenotypically active,[3],0 (inactive)
same,phenotypically active,[4],1 (active)
same,phenotypically active,[5],0 (inactive)
same,phenotypically active,[6],0 (inactive)
same,phenotypically active,[7],0 (inactive)
same,phenotypically active,[8],0 (inactive)
same,phenotypically active,[9],0 (inactive)
same,phenotypically active,[10],0 (inactive)
same,phenotypically active,[11],0 (inactive)
same,phenotypically active,[12],0 (inactive)
same,phenotypically active,[13],0 (inactive)
same,phenotypically active,[14],0 (inactive)
same,phenotypically active,[15],0 (inactive)
same,phenotypically active,[16],0 (inactive)
CC(C)c1ccc(-c2cc(=O)c3ccccc3o2)cc1,lowest phenotypically active concentration,[17],9 µM
same,lowest phenotypically active concentration,[18],3 µM
same,phenotypically active,[2],1 (active)
same,phenotypically active,[3],0 (inactive)
same,phenotypically active,[4],0 (inactive)
same,phenotypically active,[5],0 (inactive)
same,phenotypically active,[6],0 (inactive)
same,phenotypically active,[7],0 (inactive)
same,phenotypically active,[8],0 (inactive)
same,phenotypically active,[9],0 (inactive)
same,phenotypically active,[10],0 (inactive)
same,phenotypically active,[11],0 (inactive)
same,phenotypically active,[12],0 (inactive)
same,phenotypically active,[13],0 (inactive)
same,phenotypically active,[14],1 (active)
same,phenotypically active,[15],0 (inactive)
same,phenotypically active,[16],0 (inactive)
N=C(N)NC(=N)NCCc1ccccc1 [phenformin],lowest phenotypically active concentration,[1],9 µM
same,phenotypically active,[2],0 (inactive)
same,phenotypically active,[3],1 (active)
same,phenotypically active,[4],1 (active)
same,phenotypically active,[5],0 (inactive)
same,phenotypically active,[6],0 (inactive)
same,phenotypically active,[7],0 (inactive)
same,phenotypically active,[8],0 (inactive)
same,phenotypically active,[9],0 (inactive)
same,phenotypically active,[10],0 (inactive)
same,phenotypically active,[11],0 (inactive)
same,phenotypically active,[12],0 (inactive)
same,phenotypically active,[13],0 (inactive)
same,phenotypically active,[14],0 (inactive)
same,phenotypically active,[15],0 (inactive)
same,phenotypically active,[16],0 (inactive)
CCOC(=O)N1CCC(=C2c3ccc(Cl)cc3CCc3cccnc32)CC1 [loratadine],lowest phenotypically active concentration,[17],9 µM
same,phenotypically active,[2],1 (active)
same,phenotypically active,[3],0 (inactive)
same,phenotypically active,[4],0 (inactive)
same,phenotypically active,[5],0 (inactive)
same,phenotypically active,[6],0 (inactive)
same,phenotypically active,[7],0 (inactive)
same,phenotypically active,[8],1 (active)
same,phenotypically active,[9],0 (inactive)
same,phenotypically active,[10],0 (inactive)
same,phenotypically active,[11],0 (inactive)
same,phenotypically active,[12],0 (inactive)
same,phenotypically active,[13],0 (inactive)
same,phenotypically active,[14],0 (inactive)
same,phenotypically active,[15],0 (inactive)
same,phenotypically active,[16],0 (inactive)
O=C1NCCCc2c1oc1ccc(O)cc21,lowest phenotypically active concentration,[17],9 µM
same,lowest phenotypically active concentration,[18],9 µM
same,phenotypically active,[2],1 (active)
same,phenotypically active,[3],0 (inactive)
same,phenotypically active,[4],0 (inactive)
same,phenotypically active,[5],0 (inactive)
same,phenotypically active,[6],0 (inactive)
same,phenotypically active,[7],0 (inactive)
same,phenotypically active,[8],1 (active)
same,phenotypically active,[9],0 (inactive)
same,phenotypically active,[10],0 (inactive)
same,phenotypically active,[11],1 (active)
same,phenotypically active,[12],1 (active)
same,phenotypically active,[13],0 (inactive)
same,phenotypically active,[14],1 (active)
same,phenotypically active,[15],0 (inactive)
same,phenotypically active,[16],1 (active)
O=C(O/N=C1\c2ccccc2-c2nc3ccccc3nc21)c1ccco1,lowest phenotypically active concentration,[17],9 µM
same,phenotypically active,[2],1 (active)
same,phenotypically active,[3],0 (inactive)
same,phenotypically active,[4],0 (inactive)
same,phenotypically active,[5],0 (inactive)
same,phenotypically active,[6],0 (inactive)
same,phenotypically active,[7],0 (inactive)
same,phenotypically active,[8],0 (inactive)
same,phenotypically active,[9],0 (inactive)
same,phenotypically active,[10],0 (inactive)
same,phenotypically active,[11],0 (inactive)
same,phenotypically active,[12],1 (active)
same,phenotypically active,[13],1 (active)
same,phenotypically active,[14],0 (inactive)
same,phenotypically active,[15],1 (active)
same,phenotypically active,[16],1 (active)
O=c1cc(N2CCOCC2)oc2c(-c3ccccc3)cccc12,lowest phenotypically active concentration,[1],9 µM
same,lowest phenotypically active concentration,[19],9 µM
same,lowest phenotypically active concentration,[20],9 µM
same,lowest phenotypically active concentration,[18],≤ 0.3 µM
same,phenotypically active,[2],0 (inactive)
same,phenotypically active,[3],0 (inactive)
same,phenotypically active,[4],1 (active)
same,phenotypically active,[5],1 (active)
same,phenotypically active,[6],1 (active)
same,phenotypically active,[7],1 (active)
same,phenotypically active,[8],0 (inactive)
same,phenotypically active,[9],1 (active)
same,phenotypically active,[10],1 (active)
same,phenotypically active,[11],1 (active)
same,phenotypically active,[12],1 (active)
same,phenotypically active,[13],1 (active)
same,phenotypically active,[14],1 (active)
same,phenotypically active,[15],1 (active)
same,phenotypically active,[16],0 (inactive)
Cc1cc(C(C)Nc2ccccc2)c2nc(N3CCOCC3)cc(=O)n2c1 (stereo not given),lowest phenotypically active concentration,[17],9 µM
same,lowest phenotypically active concentration,[20],9 µM
same,lowest phenotypically active concentration,[18],9 µM
same,phenotypically active,[2],1 (active)
same,phenotypically active,[3],0 (inactive)
same,phenotypically active,[4],0 (inactive)
same,phenotypically active,[5],0 (inactive)
same,phenotypically active,[6],0 (inactive)
same,phenotypically active,[7],1 (active)
same,phenotypically active,[8],0 (inactive)
same,phenotypically active,[9],0 (inactive)
same,phenotypically active,[10],0 (inactive)
same,phenotypically active,[11],0 (inactive)
same,phenotypically active,[12],0 (inactive)
same,phenotypically active,[13],1 (active)
same,phenotypically active,[14],1 (active)
same,phenotypically active,[15],0 (inactive)
same,phenotypically active,[16],0 (inactive)
CC(C)(C(=O)c1cccnc1)c1cccnc1 [metyrapone],lowest phenotypically active concentration,[1],9 µM
same,phenotypically active,[2],0 (inactive)
same,phenotypically active,[3],0 (inactive)
same,phenotypically active,[4],1 (active)
same,phenotypically active,[5],0 (inactive)
same,phenotypically active,[6],0 (inactive)
same,phenotypically active,[7],0 (inactive)
same,phenotypically active,[8],0 (inactive)
same,phenotypically active,[9],0 (inactive)
same,phenotypically active,[10],0 (inactive)
same,phenotypically active,[11],0 (inactive)
same,phenotypically active,[12],0 (inactive)
same,phenotypically active,[13],0 (inactive)
same,phenotypically active,[14],0 (inactive)
same,phenotypically active,[15],0 (inactive)
same,phenotypically active,[16],0 (inactive)
CC(C)(C)c1cc(/C=C(\C#N)C(N)=S)cc(C(C)(C)C)c1O,lowest phenotypically active concentration,[1],3 µM
same,lowest phenotypically active concentration,[20],9 µM
same,lowest phenotypically active concentration,[18],9 µM
same,phenotypically active,[2],0 (inactive)
same,phenotypically active,[3],1 (active)
same,phenotypically active,[4],1 (active)
same,phenotypically active,[5],1 (active)
same,phenotypically active,[6],0 (inactive)
same,phenotypically active,[7],1 (active)
same,phenotypically active,[8],1 (active)
same,phenotypically active,[9],1 (active)
same,phenotypically active,[10],1 (active)
same,phenotypically active,[11],1 (active)
same,phenotypically active,[12],0 (inactive)
same,phenotypically active,[13],0 (inactive)
same,phenotypically active,[14],1 (active)
same,phenotypically active,[15],1 (active)
same,phenotypically active,[16],0 (inactive)
